# PubChem BioAssay (Tox21)
# Several values for one entry are separate records, joined by “and”; a condition that tells them apart may be missing. Identical values can stand only once. Records with an inconclusive call do not appear. Entries that show only a call come without a potency. The source holds several records for some structures; these can differ, active in one and inactive in another. Activity calls are given as the source filed them. Unless noted, calls come from the whole dose curve; as a rule, active = well fitted curve in the direction sought with a large enough effect in the repeat runs; inconclusive = weak or mixed curves; inactive = no such curve, though single readings can be large; an effect the other way counts as inactive or inconclusive.
# What was measured:
# [1] = qHTS assay to identify small molecule agonists of the peroxisome proliferator-activated receptor delta (PPARd) signaling pathway - cell viability counter screen (AID 743211); note: nearly all actives have a fitted effect of over 55% in size; note: potency is the fitted concentration of half-maximal effect
# Summary of the method: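 Counter screen for cytotoxicity run in parallel with the PPARd reporter screen. Beta-lactamase reporter HEK293H cells exposed to compounds 17 h; ATP-based CellTiter-Glo luminescence quantified viability.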
# [2] = target: Peroxisome proliferator-activated receptor delta (Homo sapiens) (UniProt Q03181); assay: qHTS assay to identify small molecule agonists of the peroxisome proliferator-activated receptor delta (PPARd) signaling pathway (AID 743212; calls by dose curve)
# Peroxisome proliferator-activated receptor delta (Homo sapiens), sequence (Q03181 whole entry, looked up): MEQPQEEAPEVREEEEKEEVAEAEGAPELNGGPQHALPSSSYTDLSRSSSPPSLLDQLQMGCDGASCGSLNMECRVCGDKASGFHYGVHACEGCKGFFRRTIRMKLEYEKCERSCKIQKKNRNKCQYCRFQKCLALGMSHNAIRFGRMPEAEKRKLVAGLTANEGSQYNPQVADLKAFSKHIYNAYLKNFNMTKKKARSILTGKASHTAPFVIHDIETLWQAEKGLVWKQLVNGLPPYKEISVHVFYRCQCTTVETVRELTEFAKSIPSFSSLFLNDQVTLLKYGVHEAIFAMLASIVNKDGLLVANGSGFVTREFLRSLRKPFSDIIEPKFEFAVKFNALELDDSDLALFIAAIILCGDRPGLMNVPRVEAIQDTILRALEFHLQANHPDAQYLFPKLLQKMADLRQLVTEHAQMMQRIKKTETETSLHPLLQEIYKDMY
# Summary of the method: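 Quantitative high-throughput agonist screen in a HEK293H beta-lactamase reporter line under UAS control. Compounds in DMSO, at 37 C. Fluorescence read after 2 h with FRET substrate at room temperature.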
# [3] = qHTS assay to identify small molecule antagonists of the peroxisome proliferator-activated receptor delta (PPARd) signaling pathway - cell viability counter screen (AID 743213); note: nearly all actives have a fitted effect of over 50% in size; note: potency is the fitted concentration of half-maximal effect
# Summary of the method: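 Cytotoxicity counter screen: CellTiter-Glo luminescence read 30 min after addition, in the same wells as the reporter assay. There, PPARd UAS-bla HEK293H cells (3000/well) were treated 17 h at 37 C with compound and 300 nM L165041.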
# [4] = target: Peroxisome proliferator-activated receptor delta (Homo sapiens) (UniProt Q03181); assay: qHTS assay to identify small molecule antagonists of the peroxisome proliferator-activated receptor delta (PPARd) signaling pathway (AID 743215; active = well fitted inhibition curve with a large enough effect in the signal ratio in the repeat runs, not every such curve was filed as active; the % refers to the signal ratio;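 note: cells stimulated with agonist L165041 at 300 nM final during compound exposure; series mostly up to about 62 µM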)
# Summary of the method: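 With L165041 present at 300 nM final, compounds were incubated 17 h at 37 C on PPARd UAS-bla HEK293H cells. A FRET-based beta-lactamase substrate was then applied for 2 h at room temperature and fluorescence intensity recorded.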
# [5] = qHTS assay to identify small molecule agonists of the farnesoid-X-receptor (FXR) signaling pathway - cell viability counter screen (AID 743218); note: nearly all actives have a fitted effect of over 45% in size; note: potency is the fitted concentration of half-maximal effect
# Summary of the method: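 After 16 h at 37 C with test compounds, FXR-bla HEK 293T cells were given LiveBLAzer B/G substrate for 2 h at RT and then CellTiter-Glo; luminescence was taken after 30 min.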
# [6] = qHTS assay to identify small molecule antagonists of the farnesoid-X-receptor (FXR) signaling pathway - cell viability counter screen (AID 743221; active = well fitted cell-killing curve with a large enough effect in the repeat runs, not every such curve was filed as active; note: nearly all actives have a fitted effect of over 50% in size; note: potency is the fitted concentration of half-maximal effect)
# Summary of the method: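 Multiplexed counter screen: viability of FXR-bla HEK 293T cells under agonist stimulation by chenodeoxycholic acid (50 uM, final) and test compound for 16 h at 37 C, measured by CellTiter-Glo luminescence in the reporter wells.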
# [7] = qHTS assay to identify small molecule agonists of the vitamin D receptor (VDR) signaling pathway - cell viability counter screen (AID 743224); note: series mostly up to about 63 µM; nearly all actives have a fitted effect of over 50% in size
# Summary of the method: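 Here cell health was gauged by luminescent ATP detection (CellTiter-Glo, 30 min RT) in VDR-bla cells that had been incubated with test compounds for 16 h at 37C and 5% CO2.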
# [8] = qHTS assay to identify small molecule antagonists of the vitamin D receptor (VDR) signaling pathway - cell viability counter screen (AID 743225); note: nearly all actives have a fitted effect of over 50% in size; note: potency is the fitted concentration of half-maximal effect
# Summary of the method: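 HEK293T VDR-bla; cpd + 1a,25-(OH)2D3 3 nM final, 16 h 37C/5% CO2; B/G FRET substrate 2 h RT; then CellTiter-Glo 30 min RT, luminescence.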
# [9] = qHTS assay to identify small molecule agonists of the NFkB signaling pathway - cell viability counter screen (AID 1159515; calls by dose curve; note: nearly all actives have a fitted effect of over 55% in size; note: potency is the fitted concentration of half-maximal effect)
# Summary of the method: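 5 hr compound treatment of NFkB-bla ME-180 cells (2,000/well, seeded overnight beforehand), followed by reporter substrate for 1.5 hr. CellTiter-Glo added afterward; luminescence after 30 min RT.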
# [10] = qHTS assay to identify small molecule agonists of the endoplasmic reticulum stress response signaling pathway (AID 1159516; active = well fitted activation curve with a large enough effect in the signal ratio in the repeat runs, not every such curve was filed as active; the % refers to the signal ratio)
# Summary of the method: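 Reporter HeLa cells (ESRE-beta-lactamase) underwent 5 hr compound incubation at 37 C and 5% CO2 in quantitative HTS format. Detection followed 2 hr of FRET substrate loading at room temperature.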
# [11] = qHTS assay to identify small molecule agonists of the endoplasmic reticulum stress response signaling pathway - cell viability counter screen (AID 1159517; calls by dose curve; note: nearly all actives have a fitted effect of over 50% in size; note: potency is the fitted concentration of half-maximal effect)
# Summary of the method: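 Counter-screen wells were identical to the reporter wells. Cells were plated at 1,500 per well and dosed for 5 hr, then read for luminescence 30 min after CellTiter-Glo addition.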
# [12] = qHTS assay to identify small molecule antagonists of the retinoid-related orphan receptor gamma (ROR-gamma) signaling pathway - cell viability counter screen (AID 1159520); note: nearly all actives have a fitted effect of over 50% in size; note: potency is the fitted concentration of half-maximal effect
# Summary of the method: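 Tet-on ROR gamma CHO cells were given compounds for 2 hr, then doxycycline hyclate at 1 uM final, and incubated 16 hr at 37 C. Viability was measured as ATP content by CellTiter-Glo luminescence.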
# [13] = target: Nuclear receptor ROR-gamma (Homo sapiens) (UniProt P51449); assay: qHTS assay to identify small molecule antagonists of the retinoid-related orphan receptor gamma (ROR-gamma) signaling pathway (AID 1159521; note: nearly all actives have a fitted effect of over 50% in size; note: potency is the fitted concentration of half-maximal effect)
# Summary of the method: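 Cells were plated, rested 4 h at 37 C, exposed to compounds for 2 h, then given 1 uM final doxycycline hyclate to induce RORγ expression. After 16 h, ONE-Glo luminescence from the ROR response element reporter was measured.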
# [14] = qHTS assay to identify small molecule agonists of the AP-1 signaling pathway - cell viability counter screen (AID 1159525; calls by dose curve; note: nearly all actives have a fitted effect of over 55% in size; note: potency is the fitted concentration of half-maximal effect)
# Summary of the method: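 AP-1-bla ME-180 cells in Opti-MEM with 0.5% dialyzed FBS, compound exposure 5 h at 37 C in 15-point titration. Viability read in the same wells as ATP content by CellTiter-Glo luminescence, normalised to tetra-n-octylammonium bromide and DMSO controls.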
# [15] = qHTS assay to identify small molecule agonists of the AP-1 signaling pathway (AID 1159526; calls by dose curve)
# [16] = target: Retinoic acid receptor RXR-alpha (Homo sapiens) (UniProt P19793); assay: qHTS assay to identify small molecule agonists of the RXR signaling pathway (AID 1159527; calls by dose curve; note: nearly all actives have a fitted effect of over 35% in size; note: potency is the fitted concentration of half-maximal effect)
# Retinoic acid receptor RXR-alpha (Homo sapiens), sequence (P19793 whole entry, looked up): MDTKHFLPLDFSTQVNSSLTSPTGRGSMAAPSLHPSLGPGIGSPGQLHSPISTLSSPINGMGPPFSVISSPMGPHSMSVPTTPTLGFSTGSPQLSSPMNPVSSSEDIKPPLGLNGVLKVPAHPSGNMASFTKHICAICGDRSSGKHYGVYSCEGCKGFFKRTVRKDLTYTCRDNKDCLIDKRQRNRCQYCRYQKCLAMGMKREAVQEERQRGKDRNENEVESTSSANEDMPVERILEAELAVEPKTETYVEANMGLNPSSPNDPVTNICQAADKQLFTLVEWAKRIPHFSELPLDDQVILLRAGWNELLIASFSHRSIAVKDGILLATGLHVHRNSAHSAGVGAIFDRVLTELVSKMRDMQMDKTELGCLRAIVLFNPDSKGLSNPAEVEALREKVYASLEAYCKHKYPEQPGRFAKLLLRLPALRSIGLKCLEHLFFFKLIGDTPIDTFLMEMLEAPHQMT
# Summary of the method: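 Cells plated at 2,000/well, rested 5 hr at 37 C, pin-dosed with DMSO compound solutions, incubated 16 hr, then loaded with B/G FRET substrate for 2 hr at RT before dual-emission fluorescence reading.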
# [17] = target: Vitamin D3 receptor (Homo sapiens) (UniProt P11473); assay: qHTS assay to identify small molecule agonists of the vitamin D receptor (VDR) signaling pathway (AID 743222; calls by dose curve)
# Vitamin D3 receptor (Homo sapiens), sequence (P11473 whole entry, looked up): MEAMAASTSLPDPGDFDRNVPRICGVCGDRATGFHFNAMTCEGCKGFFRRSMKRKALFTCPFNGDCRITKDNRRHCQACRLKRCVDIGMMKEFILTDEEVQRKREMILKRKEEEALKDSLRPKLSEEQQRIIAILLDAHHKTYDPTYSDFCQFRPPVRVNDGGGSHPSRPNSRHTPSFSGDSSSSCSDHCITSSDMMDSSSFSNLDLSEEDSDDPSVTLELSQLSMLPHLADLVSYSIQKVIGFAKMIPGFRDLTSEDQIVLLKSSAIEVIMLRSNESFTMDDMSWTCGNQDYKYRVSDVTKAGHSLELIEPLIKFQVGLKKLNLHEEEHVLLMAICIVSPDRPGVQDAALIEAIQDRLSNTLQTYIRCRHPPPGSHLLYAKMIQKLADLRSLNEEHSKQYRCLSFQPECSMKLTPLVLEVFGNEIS
# Summary of the method: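 VDR-bla cells were seeded, left 4 h, treated with compounds in DMSO for 16 h, incubated 2 h at RT with B/G FRET substrate, and read for fluorescence.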
# [18] = target: Vitamin D3 receptor (Homo sapiens) (UniProt P11473); assay: qHTS assay to identify small molecule antagonists of the vitamin D receptor (VDR) signaling pathway (AID 743223; active = well fitted inhibition curve with a large enough effect in the signal ratio in the repeat runs, not every such curve was filed as active; the % refers to the signal ratio)
# Summary of the method: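 Cells carrying a VDR-driven beta-lactamase reporter (VDR-bla) were co-treated with compound and 3 nM final 1alpha,25-dihydroxyvitamin D3 for 16 h at 37C; reporter activity was measured as FRET substrate fluorescence after 2 h at room temperature.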
# [19] = target: Bile acid receptor (Homo sapiens) (UniProt Q96RI1); assay: qHTS assay to identify small molecule antagonists of the farnesoid-X-receptor (FXR) signaling pathway (AID 743217; active = well fitted inhibition curve with a large enough effect in the signal ratio in the repeat runs, not every such curve was filed as active; the % refers to the signal ratio)
# Bile acid receptor (Homo sapiens), sequence (Q96RI1 whole entry, looked up): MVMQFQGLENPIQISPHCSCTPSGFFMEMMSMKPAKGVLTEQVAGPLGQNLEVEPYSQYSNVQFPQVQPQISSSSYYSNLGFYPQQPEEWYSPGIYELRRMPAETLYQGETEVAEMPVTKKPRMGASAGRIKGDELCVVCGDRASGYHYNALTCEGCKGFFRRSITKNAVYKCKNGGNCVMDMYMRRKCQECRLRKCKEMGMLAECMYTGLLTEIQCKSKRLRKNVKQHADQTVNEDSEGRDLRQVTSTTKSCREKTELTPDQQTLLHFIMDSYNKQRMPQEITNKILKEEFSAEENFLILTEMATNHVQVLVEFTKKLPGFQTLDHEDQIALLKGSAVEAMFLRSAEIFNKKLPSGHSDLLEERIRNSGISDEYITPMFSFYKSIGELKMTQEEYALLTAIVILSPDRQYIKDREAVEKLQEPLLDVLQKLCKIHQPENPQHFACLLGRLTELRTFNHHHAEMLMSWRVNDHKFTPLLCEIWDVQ
# Summary of the method: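 In this cell-based antagonist screen, inhibition of CDCA-driven (50 uM final) UAS-beta-lactamase expression in HEK 293T cells was measured by FRET fluorescence following 16 h compound exposure at 37 °C.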
# [20] = target: Bile acid receptor (Homo sapiens) (UniProt Q96RI1); assay: qHTS assay to identify small molecule agonists of the farnesoid-X-receptor (FXR) signaling pathway (AID 743220; active = well fitted activation curve with a large enough effect in the signal ratio in the repeat runs, not every such curve was filed as active; the % refers to the signal ratio)
# Summary of the method: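 Beta-lactamase reporter under UAS control in GeneBLAzer FXR HEK 293T cells (5000/well) measured with LiveBLAzer FRET substrate after 2 h at room temperature. Compound exposure lasted 16 h at 37C.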
SMILES,Potency [1],outcome [2],Potency [3],outcome [4],Potency [5],Potency [6],Potency [7],Potency [8],Potency [9],outcome [10],Potency [11],Potency [12],Potency [13],Potency [14],Potency [15],Potency [16],outcome [17],Potency [18],Potency [19],outcome [20]
COP(=O)(OC)OC=C(Cl)Cl,inactive,inactive,inactive,inactive,inactive,inactive,inactive,inactive,inactive,inactive,inactive,inactive,inactive,inactive,inactive,inactive,,,,
O=[N+]([O-])c1ccccc1O,inactive,,inactive,,inactive,inactive,inactive,inactive,inactive,inactive,inactive,inactive,inactive,inactive,inactive,inactive,,,,
O=C(O)CCl,inactive,,inactive,,inactive,inactive,inactive,inactive,inactive,inactive,inactive,inactive,inactive,inactive,inactive,inactive,inactive,inactive,,
O=P1(N(CCCl)CCCl)NCCCO1 (stereo not drawn),inactive,inactive,inactive,inactive,,inactive,inactive,inactive,inactive,inactive,inactive,inactive,inactive,inactive,inactive,inactive,inactive,inactive,inactive,inactive
C[N+](C)(C)Cc1ccccc1,inactive,inactive,inactive,inactive,,inactive,inactive,inactive,inactive,inactive,inactive,inactive,inactive,inactive,inactive,inactive,inactive,inactive,inactive,inactive
Nc1ccccc1,inactive,,inactive,,,inactive,inactive,inactive,inactive,inactive,inactive,inactive,inactive,inactive,inactive,inactive,inactive,inactive,,
Cc1cc(Cl)ccc1OCC(=O)O,inactive,,inactive,,inactive,inactive,inactive,inactive,inactive,inactive,inactive,inactive,inactive,inactive,inactive,inactive,inactive,inactive,,
CC(Cl)(Cl)C(=O)O,inactive,inactive,inactive,inactive,,inactive,inactive,inactive,inactive,inactive,inactive,inactive,inactive,inactive,inactive,inactive,inactive,inactive,,
O=C(O)C(Cl)(Cl)Cl,inactive,inactive,inactive,inactive,inactive,inactive,inactive,inactive,inactive,inactive,inactive,inactive,inactive,inactive,inactive,inactive,inactive,inactive,,
CCC[N+]1(C)CCCCC1,inactive,,inactive,,inactive,inactive,inactive,inactive,inactive,inactive,inactive,inactive,inactive,inactive,inactive,inactive,,,,
COCC(=O)N(c1c(C)cccc1C)C(C)C(=O)OC (stereo not drawn),inactive,inactive,inactive,inactive,,inactive,inactive,inactive,inactive,inactive,inactive,inactive,inactive,inactive,inactive,inactive,inactive,inactive,inactive,inactive
CCNc1nc(Cl)nc(NCC)n1,inactive,,inactive,,,inactive,inactive,inactive,inactive,inactive,inactive,inactive,48.8 µM (active) and inactive,inactive,inactive,inactive and 12.2 µM (active),inactive,inactive,inactive,inactive
CCCC[n+]1cccc(C)c1,inactive,,inactive,,inactive,inactive,inactive,inactive,inactive,inactive,inactive,inactive,inactive,inactive,inactive,inactive,,,,
C[C@]12CCC(=O)C=C1CC[C@@H]1[C@@H]2CC[C@]2(C)C(=O)CC[C@@H]12,inactive,inactive,inactive,,inactive,inactive,inactive,inactive,inactive,inactive,inactive,inactive,23.9 µM (active) and inactive,inactive,inactive,inactive,,,inactive,inactive
Nc1ccc(-c2ccc(N)cc2)cc1,inactive,,inactive,,,inactive,inactive,inactive,inactive,inactive,inactive,inactive,inactive,inactive,inactive,inactive,inactive,inactive,,
CCC[N+]1(C)CCCC1,inactive,inactive,inactive,inactive,,inactive,inactive,inactive,inactive,inactive,inactive,inactive,inactive,inactive,inactive,inactive,,,,
COP(=O)(OC)C(O)C(Cl)(Cl)Cl (stereo not drawn),inactive,inactive,inactive,inactive,inactive,inactive,inactive,inactive,inactive,inactive,inactive,inactive,inactive,inactive,inactive,inactive,inactive,,,inactive
C1CCC(NC2CCCCC2)CC1,inactive,inactive,inactive,inactive,inactive,inactive,inactive,inactive,inactive,inactive,inactive,inactive,inactive,inactive,inactive,inactive,inactive,inactive,,
COc1ccc(N)cc1,inactive,inactive,inactive,inactive,,inactive,inactive,inactive,inactive,inactive,inactive,inactive,inactive,inactive,inactive,inactive,,,,
O=C(O)c1nc(Cl)ccc1Cl,inactive,,inactive,,inactive,inactive,inactive,inactive,inactive,inactive,inactive,inactive,inactive,inactive,inactive,inactive,,,,
O=C(O)C(Cl)Cl,inactive,inactive,inactive,inactive,,inactive,inactive,inactive,inactive,inactive,inactive,inactive,inactive,inactive,inactive,inactive and 3.09 µM (active),,,,
CCCn1cc[n+](C)c1,inactive,inactive,inactive,inactive,,inactive,inactive,inactive,inactive,inactive,inactive,inactive,inactive,inactive,inactive,inactive,,,,
Cc1cc(-c2ccc(N)c(C)c2)ccc1N,inactive,,inactive,,inactive,inactive,inactive,inactive,inactive,inactive,inactive,inactive,inactive,inactive,inactive,inactive,inactive,inactive,,
CNC,inactive,inactive,inactive,inactive,,inactive,inactive,inactive,inactive,inactive,inactive,inactive,inactive,inactive,inactive,inactive,inactive,inactive,,
Oc1ccccc1-c1ccccc1,inactive,inactive,inactive,inactive,,inactive,inactive,inactive,inactive,inactive,inactive,inactive,inactive,inactive,inactive,inactive,inactive,inactive,,
O=c1[nH]c(=O)n(Cl)c(=O)n1Cl,inactive,,inactive,,inactive,inactive,inactive,inactive,inactive,inactive,inactive,inactive,inactive,inactive,inactive,inactive,,,,
Oc1cccc2cccnc12,414 nM (active) and 155 nM (active) and inactive,,521 nM (active) and 155 nM (active),,inactive and 949 nM (active),776 nM [cytotoxic] (active) and inactive,,inactive and 8.71 µM (active),inactive and 977 nM (active),inactive,780 nM (active) and 155 nM (active),3.44 µM (active) and inactive,774 nM (active) and 864 nM (active) and inactive,1.23 µM (active) and inactive,inactive,inactive,inactive,inactive,,
OCCOc1ccccc1,inactive,inactive,inactive,inactive,,inactive,inactive,inactive,inactive,inactive,inactive,inactive,inactive,inactive,inactive,inactive,inactive,inactive,inactive,inactive
CCCC[N+]1(C)CCCC1,inactive,,inactive,,inactive,inactive,inactive,inactive,inactive,inactive,inactive,inactive,inactive,inactive,inactive,inactive,,,,
